RORg inh: inhibitors of mouse ROR gamma transcriptional activity | Drosophila S2 Gal4-RORgamma UAS-luciferase reporter, 20 h | Potency, µM (doses to about 53.6 µM), inactives show at the highest dose activity change, negative = inhibition, usual class: inhibitors | P51450 | hit rate 5.4% among 310,000; also: nearly all actives have a fitted effect of over 60% in size
Target sequence (P51450 whole entry, looked up, the tested form may be a part): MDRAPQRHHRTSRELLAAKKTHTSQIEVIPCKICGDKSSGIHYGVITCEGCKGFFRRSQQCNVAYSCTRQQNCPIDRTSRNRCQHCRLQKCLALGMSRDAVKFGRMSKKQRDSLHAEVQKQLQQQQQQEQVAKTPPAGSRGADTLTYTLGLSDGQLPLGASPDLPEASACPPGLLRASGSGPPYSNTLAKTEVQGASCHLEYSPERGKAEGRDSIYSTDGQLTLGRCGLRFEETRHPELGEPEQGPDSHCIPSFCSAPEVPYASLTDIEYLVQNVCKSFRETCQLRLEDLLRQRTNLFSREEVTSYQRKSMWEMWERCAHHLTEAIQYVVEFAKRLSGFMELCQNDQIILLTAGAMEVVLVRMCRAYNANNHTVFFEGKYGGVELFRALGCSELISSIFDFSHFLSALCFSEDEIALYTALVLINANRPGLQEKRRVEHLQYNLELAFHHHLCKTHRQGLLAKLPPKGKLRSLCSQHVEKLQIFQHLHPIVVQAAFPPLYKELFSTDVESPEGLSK
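Using a luciferase readout, inhibitors were identified by reduced reporter activity in Drosophila cells coexpressing a copper-inducible Gal4–ROR gamma fusion and UAS-driven Photinus luciferase, incubated 20 hr after 700 uM copper sulfate.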
VP16 counter: counter-screen for ROR gamma inhibitors: Gal4-VP16 reporter | Drosophila S2 Gal4-VP16 UAS-luciferase, luminescence, 20 h | Potency, µM (doses to about 53.6 µM), for inactives: at the top dose activity, negative = inhibition, usual class: inhibitors | AID 2546 | hit rate 3.5% among 310,000;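 also: Gal4-VP16 expression switched on by copper sulfate through the metallothionein promoter; nearly all actives have a fitted effect of over 50% in size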
KinaseGlo FLuc: blocks Kinase-Glo luciferase, a counter-screen artifact; Q27757; hit rate 0.28% among 200,000; AID 1379; Potency, µM (doses to about 38.3 µM), without a hit: at the top dose activity change, negative = inhibition, hits mostly inhibitors; Kinase-Glo luciferase, ATP luminescence, 8 min; also: nearly all actives have a fitted effect of over 60% in size
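Inhibition of Kinase-Glo luciferase light generation was assessed at 10 uM ATP in pH 7.2 imidazole buffer, with luminescence measured after eight minutes at ambient temperature.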
Numbers without * were called inactive; ? = inconclusive; . = not tested or not shown; [ ] = another dose, or the depositor's remark. Shown are actives, neighbours in structure and some others; about 6.4% of the full set was active somewhere. Calls follow the shape of the dose curve; as a rule, active = well fitted curve in the direction sought with a large enough effect; inconclusive = small, poorly fitted or top-dose-only effect, or another doubt; inactive = no such curve, though single readings can be large; an effect the other way counts as inactive or inconclusive. % is scaled to controls: 0 for no effect and ±100 for the full control effect; potency is read from the fitted curve at half-maximal effect.

SMILES | RORg inh | VP16 counter | KinaseGlo FLuc
C/C(CC(=O)Nc1ccc(N(C)C)cc1)=N\NC(=O)c1ccc(F)cc1 | 1.78µM* | ? | .
CCOc1ccc2nc(N3C(=O)/C(=C/c4ccccc4)NC3=S)sc2c1 | 1.26µM* | 1.12µM* | .
Clc1ccc(SCCCCN2CCNCC2)cc1 | 11.7% | -7.1% | -3.6%
CN(C(=O)COC(=O)c1cc([N+](=O)[O-])ccc1Cl)c1ccccc1 | -1.4% | ? | .
Cc1cc2c(nc1C)CCCN2C[C@H](C)O/N=C\[C@@H](C)[C@H](OCc1ccccc1)C(C)C | -5.3%[10 µM] | 1.6%[10 µM] | .
NC(=O)[C@@H]1CCCNC1 | . | . | -1.2%[7.66 µM]
Cc1ccc(N(C(=O)CNC(=O)c2ccco2)C(C(=O)NC2CCCC2)c2cccnc2)cc1F (stereo not given) | -0.3% | -0.4% | .
CCc1c(C)sc(NC(=O)Cn2nc(C)c([N+](=O)[O-])c2C)c1C(N)=O | -7.9% | 3.4% | 3.5%
CCOC(=O)C1=C(C)C(c2ccccc2)NC(=S)N1 (stereo not given) | 7.08µM* | ? | -4.5%
CCOC(=O)/C(O)=C/c1ncc(C(F)(F)F)cc1Cl | 8.91µM* | 10µM* | -2.1%
C/C(=N\Nc1ncc(Cl)cc1Cl)c1ccccn1 | 0.708µM* | 14.1µM* | ?
COc1ccccc1-c1nc(NC2CC2)c2ccccc2n1 | -23.7% | -22.5% | .
COC(=O)c1ccc2c(=O)n(-c3ccccc3)c(=S)[nH]c2c1 | 1.78µM* | ? | -1.9%
CCOc1ccc(NC(=S)NC23CN4CN(CN(C4)C2)C3)cc1 | -28.5% | -7.0% | 3.5%
COc1ccc(C(=O)NCC(=O)OCc2cccc(Br)c2)cc1 | 3.5% | 1.5% | -1.6%
CCCOc1ccc(/C=N/NC(=O)c2ccc(Cn3cc([N+](=O)[O-])cn3)o2)cc1 | -1.1% | -3.4% | -2.4%
CC(C)(C)n1nnnc1C(c1ccc(C(F)(F)F)cc1)N(Cc1ccc(F)cc1)Cc1ccco1 (stereo not given) | ? | ? | 0.6%
O=C(CCC1CCCN(C(=O)CCN2CCCCC2=O)C1)NCc1ccccc1F (stereo not given) | -15.5% | -18.8% | -1.9%
Cc1ccc(C(=O)NC2CCN(CC(=O)NC3CCC(C)CC3)CC2)cc1 (stereo not given) | 26.3% | 10.5% | .
CC(=O)c1cccc(NC(=O)COC(=O)c2ccc(S(C)(=O)=O)c([N+](=O)[O-])c2)c1 | ? | -5.9% | 6.5%
O=C(CCn1c(=S)oc2ccccc21)Nc1ccccc1Br | 3.0% | -4.2% | .
O=C(c1ccc(N2CCN(C(=O)c3ccc(F)c(F)c3)CC2)cc1)c1cccc(F)c1 | 1.78µM* | ? | .
CC12CC3CC(C)(C1)CC(C(=O)NC(=S)N1CCCCC1)(C3)C2 | 0.447µM* | ? | 0.7%
Nc1cccc(-c2nc3ccccc3[nH]2)c1 | ? | -2.9% | -14.0%
Cc1ccc(-c2csc3nc[nH]c(=S)c23)cc1C | 0.447µM* | ? | 1.6%
SMILES | RORg inh | VP16 counter | KinaseGlo FLuc
CC(C)Oc1ccc(Br)cc1/C=N\NC(N)=S | 2µM* | 5.01µM* | 1.5%
CC#CC[N+](C)(C)CCCCCCCCCCCC | ? | 7.08µM* | -0.2%
CCOC(=O)c1c(C)[nH]c(C)c1C=O | -1.4% | 1.8% | 8.9%
O=[N+]([O-])c1ccc(-c2cn(-c3ccccc3)c(=S)[nH]2)cc1 | ? | ? | -2.2%
O=C(O)c1ccccc1-c1nc2ccccc2c(=O)n1O | 0.9% | 3.3% | -0.8%
NNC(=S)Nc1ccc(S(=O)(=O)N2CCOCC2)cc1 | ? | 3.2% | .
CN=c1scc(C)n1/N=C/c1ccc2c(c1)OCO2 | ? | ? | -22.5%
CC(C)=CCC/C(C)=C/C=N/NC(=O)c1cccc([N+](=O)[O-])c1 | 1.58µM* | 1.41µM* | 1.3%
Cc1nc(N/N=C/c2ccc(O)cc2)c2cnn(-c3ccccc3)c2n1 | 42.1% | 4.7% | 0.4%
Cc1ccccc1Nc1nc(N)nc(COC(=O)c2cccc(S(=O)(=O)N(C)C)c2)n1 | -8.1% | 0.7% | 2.3%
COc1cccc(/C=C/C(=O)Nc2ccccc2N2CCOCC2)c1 | -1.0% | 4.1% | 1.1%
Cc1nn(Cc2ccc(C(=O)N3CCOCC3)o2)c(C)c1Br | 24.5% | -2.6% | -1.9%
Cc1nn(S(=O)(=O)c2cccc([N+](=O)[O-])c2)c(C)c1S(=O)(=O)N1CCOCC1 | -19.6% | 1.5% | .
O=C(O)C1CN(C(=O)c2cccc(Br)c2)C1 | 0.1% | -2.6% | 1.4%
COc1ccc(S(=O)(=O)N2CCOC2CNC(=O)C(=O)NCc2ccccn2)cc1C (stereo not given) | -3.2% | 1.3% | .
S=c1[nH]nc(C2CCCCC2)n1/N=C/c1ccccn1 | -13.0% | -10.3%[10 µM] | -0.4%
C/C(CC(=O)Nc1ccc(N(C)C)cc1)=N\NC(=O)C(=O)NCc1ccccc1 | 25.3% | -6.6% | -0.1%
CN(C)S(=O)(=O)c1ccc(NC(=S)NC(=O)Cc2ccccc2)cc1 | -18.5% | 10.4% | .
CNC(=O)c1cc(Oc2ccc(NC(=O)Nc3ccc(Cl)c(C(F)(F)F)c3)cc2)ccn1 | ? | 8.91µM* | .

Source: PubChem
